An excerpt weighted towards active compounds, which were near 9.5% of everything screened.
HPGD block: qHTS Assay for Inhibitors of HPGD (15-Hydroxyprostaglandin Dehydrogenase); purified HPGD, NADH fluorescence kinetic, PGE2 substrate; 15-hydroxyprostaglandin dehydrogenase [NAD(+)] (Homo sapiens), P15428; 150,000 compounds, 4.3% hits; Potency, µM, inactives show at the top dose activity change, negative = inhibition, hits mostly inhibitors; AID 894, 2007; active means well fitted inhibition curve with a large enough effect, not every such curve was filed as active; inconclusive means small, poorly fitted or top-dose-only effect, or another doubt; inactive means no such curve, though single readings can be large or run the other way
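20 nM HPGD preincubated 15 min at room temperature with compound in 50 mM Tris-HCl pH 8, 0.01% Tween 20. Started with 1 mM NAD+ and 30 uM prostaglandin E2; NADH fluorescence (360/450 nm) read 5 times over 30-s intervals, last minus first.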
ALDH1A1 inh: qHTS Assay for Inhibitors of Aldehyde Dehydrogenase 1 (ALDH1A1); Aldehyde dehydrogenase 1A1 (Homo sapiens), P00352; Purified ALDH1A1, NADH fluorescence, propionaldehyde substrate; Potency, µM (top dose mostly 75.3 µM), without a hit: top-dose activity, negative = inhibition, most hits filed as inhibitors; 220,000 compounds, 7.3% hits; AID 1030, 2008; active means well fitted inhibition curve with a large enough effect, not every such curve was filed as active; inconclusive means small, poorly fitted or top-dose-only effect, or another doubt; inactive means no such curve, though single readings can be large or run the other way;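 further: plate controls were no enzyme wells and a reference inhibitor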
NPSR antag: qHTS Assay for Antagonists of the Neuropeptide S Receptor: cAMP Signal Transduction | CHO-NPSR cells, cAMP TR-FRET, antagonist mode | Potency, µM (titrated, usually from 38.3 µM), for inactives: top-dose activity change, negative = inhibition, usual class: inhibitors | 220,000 compounds, 1% hits | AID 1461, 2008; further: nearly all actives have a fitted effect of over 50% in size
Target sequence (Q6W5P4 whole entry, looked up): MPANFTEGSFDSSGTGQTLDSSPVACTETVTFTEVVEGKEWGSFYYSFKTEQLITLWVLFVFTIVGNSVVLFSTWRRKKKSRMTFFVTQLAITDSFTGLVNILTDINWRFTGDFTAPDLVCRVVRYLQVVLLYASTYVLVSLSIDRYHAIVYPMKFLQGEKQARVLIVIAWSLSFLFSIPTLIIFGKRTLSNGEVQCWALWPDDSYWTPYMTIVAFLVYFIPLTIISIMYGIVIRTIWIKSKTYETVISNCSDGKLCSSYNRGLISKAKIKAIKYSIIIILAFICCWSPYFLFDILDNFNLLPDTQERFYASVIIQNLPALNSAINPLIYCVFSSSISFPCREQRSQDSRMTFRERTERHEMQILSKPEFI
Tau fibril ThT: qHTS for Inhibitors of Tau Fibril Formation, Thioflavin T Binding; Microtubule-associated protein tau (Homo sapiens), P10636; recombinant tau K18 P301L, heparin-induced fibrillization, ThT fluorescence; Potency, µM (titrated, usually from 57.4 µM), without a hit: at the highest dose activity, negative = inhibition, actives largely listed as inhibitors; 270,000 compounds, 2.1% hits; further: nearly all actives have a fitted effect of over 55% in size
Target sequence (P10636 561-689 P618L limits assumed): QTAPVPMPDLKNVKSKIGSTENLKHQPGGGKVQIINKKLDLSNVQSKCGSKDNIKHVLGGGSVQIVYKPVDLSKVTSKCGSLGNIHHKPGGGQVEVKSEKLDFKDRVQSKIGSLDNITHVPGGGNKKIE
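Heparin-induced fibrillization of the P301L-mutant K18 repeat-domain fragment of human tau was followed by ThT binding in quantitative high-throughput format.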
Tau fibril FP: qHTS for Inhibitors of Tau Fibril Formation, Fluorescence Polarization; Microtubule-associated protein tau (Homo sapiens), P10636; K18 P301L tau heparin fibrillization, Alexa594 FP, 6 h; Potency, µM (highest dose often 57.7 µM), without a hit: top-dose activity, negative = inhibition, usual class: inhibitors; 280,000 compounds, 0.39% hits; further: nearly all actives have a fitted effect of over 55% in size
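Human K18 P301L fragment (15 uM unlabeled plus 0.24 uM Alexa 594-labeled) in 100 mM sodium acetate pH 7 with compound, aggregation induced by 20 uM heparin for 6 hr at 37 C. ThT (30 uM) added for 1 hr, then Alexa 594 FP read.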
Tau fluor cs: Counterscreen qHTS for Inhibitors of Tau Fibril Formation, Fluorescence Polarization. tau K18 P301L (four-repeat tau fragment) Alexa594 fluorescence, heparin fibrillization. Potency, µM (titrated, usually from 57.7 µM), for the others: at the highest dose activity change, negative = decrease. 280,000 compounds, 0.93% hits; further: nearly all actives have a fitted effect of over 55% in size
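Human K18 P301L tau (15 uM unlabeled plus 0.24 uM Alexa 594-labeled, final) in 100 mM sodium acetate pH 7 was mixed with compound and 20 uM heparin and incubated 6 hr at 37 C.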
* hit, by the source's call; ? = inconclusive; nt = no result shown; [ ] = dose if it differs, or a comment. Unless noted, the call rests on the fitted dose curve; in most records, active means well fitted curve in the direction sought with a large enough effect; inconclusive means small, poorly fitted or top-dose-only effect, or another doubt; inactive means no such curve, though single readings can be large; an effect the other way counts as inactive or inconclusive. Unless noted, on the % scale 0 is the no-effect control and ±100 the full control effect; potency means the concentration at half of the fitted maximal effect.

SMILES	HPGD block	ALDH1A1 inh	NPSR antag	Tau fibril ThT	Tau fibril FP	Tau fluor cs
COc1ccc(S(=O)(=O)NN=C2CCCCC2)cc1	-10%	0.63µM*	-7%[46.1 µM]	-6%	-7%	-11%
CCCCCCCCCCCCCCCC(=O)NCC(=O)O	-2%	-1%	nt	-4%	5%	-1%
CCOC(=O)c1c(CSC(=N)N)n(-c2ccc(Br)cc2)c2cc(Br)c(OC(C)=O)cc12	?	?	10µM*	16µM*	?	?
O=S(=O)(c1ccc(N2CCN(CCO)CC2)nc1)N1CCCCC1	-2%	-3%	-7%[46.1 µM]	-6%	1%	0%
CCN(CC)S(=O)(=O)c1ccc(N2CCCC2)c(NS(=O)(=O)c2ccccc2)c1	-13%	0.35µM*	-21%	8%	4%	1%
O=C(NC1CCCC1)c1nc2c(nnn2Cc2cccc(Cl)c2)c(=O)[nH]1	2.5µM*	-4%	9%[7.67 µM]	-13%	-4%	-1%
NC(=O)C(=O)N/N=C/c1c(F)c(F)c(F)c(F)c1F	nt	-1%	10%	-2%	-1%	-2%
CCn1c(SCC(=O)NNC(=O)c2ccc(C)cc2)nnc1-c1ccco1	nt	-1%	1%	7%	-6%	0%
O=C(C1CCC(CNS(=O)(=O)c2ccc(F)cc2)CC1)N1CCOCC1 (stereo unspecified)	nt	11%	18%	-2%	-7%	-5%
CC1(C)CC(=O)c2sc(NC(=O)Cc3cccs3)nc2C1	-24%	0.79µM*	17%[46.1 µM]	2%	-1%	1%
CCN1CCN(c2csc3ccc(F)cc3c2=O)CC1	nt	nt	nt	?	4%	-5%
COc1cccc(Nc2ccc3cc(S(=O)(=O)N4CCC(C)CC4)ccc3n2)c1	nt	nt	nt	10%	?	5µM*[quencher]
CCCNc1ccc(-c2nc(-c3ccncc3)no2)cc1[N+](=O)[O-]	nt	nt	nt	9%	-5%	2%
O=C(CSc1nc(=O)[nH]c2c1CCC2)NCc1ccc(F)cc1	nt	nt	nt	3%	-5%	6%
Cc1cc(C)cc(NS(=O)(=O)c2ccc3[nH]cc(C(=O)NCc4ccccc4Cl)c(=O)c3c2)c1	nt	nt	nt	5%	3.2µM*	?
O=C(O)c1ccc(CN2C(=O)CSC2=S)cc1	-21%	13µM*	-3%[46.1 µM]	?	-20%	-16%
COc1ccc(NC(=O)C2CCC(CNS(=O)(=O)c3ccc(Br)s3)CC2)c(OC)c1 (stereo unspecified)	nt	nt	nt	-9%	-5%	-18%
N#C/C(=C/c1ccc(-c2ccc(S(N)(=O)=O)cc2)o1)c1nc2ccccc2s1	?	-7%	-30%	11µM*	-4%	?
COc1ccc(/C=C2\N=C(c3ccccc3)N(c3ccc(C(=O)O)cc3)C2=O)cc1OC	nt	nt	13µM*	?	-5%	3%
CC1=CCC(C(=O)O)C(C(=O)Nc2nc3ccc(S(C)(=O)=O)cc3s2)C1 (stereo unspecified)	-17%	0.22µM*	-6%[46.1 µM]	1%	12%	4%
S=c1[nH]c2cc3ccccc3cc2[nH]1	nt	nt	-11%	?	-11%	-21%
COc1ccc(C(=O)c2cc([N+](=O)[O-])ccc2N2CCN(C)CC2)cc1	nt	5µM*	-4%	-3%	-13%	-13%
CC(C)Nc1nnc(SCC(=O)Nc2ccc3c(c2)C(=O)c2ccccc2C3=O)s1	-19%	7.9µM*	-4%	10µM*	14%	13µM*[quencher]
CSc1ccc(S(=O)(=O)NCCOc2ccccc2C)cc1	-20%	13µM*	-21%[46.1 µM]	6%	-6%	-11%
COc1ccc(NC(=O)CSc2ccccc2)c(OC)c1	-28%	4%	-12%[46.1 µM]	-10%	-5%	-14%
SMILES	HPGD block	ALDH1A1 inh	NPSR antag	Tau fibril ThT	Tau fibril FP	Tau fluor cs
COc1cccc(-c2nc(NCCN3CCOCC3)c3ccccc3n2)c1	nt	2%	nt	nt	nt	nt
C[C@@H]1C[C@](C)(C(=O)c2ccc3c(c2)OCO3)C=C1c1ccc2c(c1)OCO2	3%	-10%	nt	-8%	-2%	-11%
CC(C)Cc1nc2sc3c(c2c(=O)n1N)CC(C)(C)OC3	nt	nt	-8%	-5%	-10%	-3%
C/C(CC(=O)Nc1cccc2c1CCCC2)=N\NC(=O)COc1ccccc1	-15%	9.5µM*	9%	9%	-4%	5%
CCN(CC)c1ccc(/C=N/NC(=O)c2ccco2)cc1	-29%	10µM*	-19%	?	8%	?
CCOc1ccc(CNc2ccc(CNc3ncn[nH]3)cc2)cc1	nt	-1%	6%	?	9%	-29%
Cn1ccnc1Sc1cc(NCCCO)c([N+](=O)[O-])c2nonc12	nt	7%	-50%	4.5µM*	-13%	?
CCOc1ccc(Cc2nccc3cc(OCC)c(OCC)cc23)cc1OCC	-15%	9%	nt	-10%	4%	-9%
COC(=O)c1ccc(NC(=O)C(C)Sc2nc(=O)cc(N)n2CCc2ccccc2)cc1 (stereo unspecified)	nt	nt	nt	-10%	-11%	?
COc1ccc(NC(=O)N2CC[C@@]3(CCCN(C(=O)c4ccncc4)C3)C2)cc1	-9%	-5%	nt	nt	nt	nt
Cc1ccc(S(=O)(=O)/C(C#N)=C/c2c(N3CCC(C(N)=O)CC3)nc3c(C)cccn3c2=O)cc1	3.5µM*	?	?	?	-2%	-21%
Cc1c(C(=O)N2CC(C)OC(C)C2)sc2nc(-c3ccc(F)cc3)cn12 (stereo unspecified)	35µM*	-12%	-8%[46.1 µM]	-6%	-9%	0%
O=C(Cn1ccn(-c2ccc(F)c(F)c2)c(=O)c1=O)c1ccc(F)cc1	nt	nt	nt	10%	-2%	14%
COc1ccc(NC(=O)CSc2nnc(CNc3ccc(F)cc3)o2)c(OC)c1	-15%	-12%	-10%[46.1 µM]	?	7%	-23%
CCOc1ccc(CNC(=S)N/N=C/c2cccnc2)cc1	-12%	12%	29%	-12%	-9%	-20%
CCOc1ccc(C(=O)NC(=S)Nc2ccccc2OC)cc1[N+](=O)[O-]	-9%	8.9µM*	-2%	-1%	?	-11%
Cc1ccccc1NS(=O)(=O)c1cc(C(=O)N2CCc3ccccc3C2)ccc1C	-11%	0%	?	-13%	-2%	-15%
Cc1ccc(NC(=O)CN(C)C(=S)NC2CC2)cc1	nt	5%	10%	-5%	-5%	-6%
CCc1ccc(C2c3[nH]c4ccccc4c3CCN2C(=O)c2cc(C)nn2C)cc1 (stereo unspecified)	nt	0%	52%	-9%	4%	-10%
CCCCN1CC(c2nc3ccccc3n2CCCCOc2cccc(C)c2C)CC1=O (stereo unspecified)	nt	nt	nt	7%	5%	4%
CCCCN1C(=O)/C(=C(/C#N)C(=O)N2CCCC2)c2ccccc21	nt	nt	9%	?	-12%	-7%
COc1ccc2c(c1)CCN(C(=O)CCl)C2C1C(=O)CCCC1=O (stereo unspecified)	-5%	22µM*	5%	1%	-5%	9%

High-throughput results from PubChem.
